This note sets out measurements from PubChem BioAssay AID2284100 (EPA ToxCast).

A word on the AC50: it is the concentration giving half of the maximal activity seen.

Calls of active or inactive are those of the source. How the source made its calls: active means hit-call score of the fitted dose curve at least 0.9, where 1 is the maximum; inactive means score below 0.9.

In this assay the target is human KDR (VEGFR2) Receptor Tyrosine Kinase, KDR (gene 3791) (UniProt P35968). The experiment in a line: ERF_FR_ENZ_hKDR: Eurofins (ERF) Enzymatic Radiometric [Km ATP] KinaseProfiler LeadHunter Assay for human KDR (VEGFR2) Receptor Tyrosine Kinase. The procedure: ERF_FR_ENZ_hKDR is a biochemical, single-readout assay that uses extracted gene-proteins in a cell-free assay. Measurements were taken 1 hour after chemical dosing in a 96-well plate. See KDR (VEGFR2) Human RTK Kinase Enzymatic LANCE Assay [Km ATP], Cerep.ERF_FR_ENZ_hKDR is an assay component calculated from the ERF_FR_ENZ_hKDR assay. It is designed to measure enzyme activity using a type of enzyme reporter as detected by fluorescence intensity with LANCE technology.Data from the assay component ERF_FR_ENZ_hKDR was analyzed at the assay endpoint, ERF_FR_ENZ_hKDR, in the positive analysis fitting direction relative to DMSO as the negative control and baseline of activity. Using a type of enzyme reporter, loss-of-signal activity can be used to understand changes in enzymatic activity as they relate to gene KDR. To generalize the intended target to other relatable targets, this assay endpoint is annotated to the kinase intended target family, where the subfamily is receptor tyrosine kinase.
Chain of human KDR (VEGFR2) Receptor Tyrosine Kinase, KDR (gene 3791) (P35968 whole entry, looked up): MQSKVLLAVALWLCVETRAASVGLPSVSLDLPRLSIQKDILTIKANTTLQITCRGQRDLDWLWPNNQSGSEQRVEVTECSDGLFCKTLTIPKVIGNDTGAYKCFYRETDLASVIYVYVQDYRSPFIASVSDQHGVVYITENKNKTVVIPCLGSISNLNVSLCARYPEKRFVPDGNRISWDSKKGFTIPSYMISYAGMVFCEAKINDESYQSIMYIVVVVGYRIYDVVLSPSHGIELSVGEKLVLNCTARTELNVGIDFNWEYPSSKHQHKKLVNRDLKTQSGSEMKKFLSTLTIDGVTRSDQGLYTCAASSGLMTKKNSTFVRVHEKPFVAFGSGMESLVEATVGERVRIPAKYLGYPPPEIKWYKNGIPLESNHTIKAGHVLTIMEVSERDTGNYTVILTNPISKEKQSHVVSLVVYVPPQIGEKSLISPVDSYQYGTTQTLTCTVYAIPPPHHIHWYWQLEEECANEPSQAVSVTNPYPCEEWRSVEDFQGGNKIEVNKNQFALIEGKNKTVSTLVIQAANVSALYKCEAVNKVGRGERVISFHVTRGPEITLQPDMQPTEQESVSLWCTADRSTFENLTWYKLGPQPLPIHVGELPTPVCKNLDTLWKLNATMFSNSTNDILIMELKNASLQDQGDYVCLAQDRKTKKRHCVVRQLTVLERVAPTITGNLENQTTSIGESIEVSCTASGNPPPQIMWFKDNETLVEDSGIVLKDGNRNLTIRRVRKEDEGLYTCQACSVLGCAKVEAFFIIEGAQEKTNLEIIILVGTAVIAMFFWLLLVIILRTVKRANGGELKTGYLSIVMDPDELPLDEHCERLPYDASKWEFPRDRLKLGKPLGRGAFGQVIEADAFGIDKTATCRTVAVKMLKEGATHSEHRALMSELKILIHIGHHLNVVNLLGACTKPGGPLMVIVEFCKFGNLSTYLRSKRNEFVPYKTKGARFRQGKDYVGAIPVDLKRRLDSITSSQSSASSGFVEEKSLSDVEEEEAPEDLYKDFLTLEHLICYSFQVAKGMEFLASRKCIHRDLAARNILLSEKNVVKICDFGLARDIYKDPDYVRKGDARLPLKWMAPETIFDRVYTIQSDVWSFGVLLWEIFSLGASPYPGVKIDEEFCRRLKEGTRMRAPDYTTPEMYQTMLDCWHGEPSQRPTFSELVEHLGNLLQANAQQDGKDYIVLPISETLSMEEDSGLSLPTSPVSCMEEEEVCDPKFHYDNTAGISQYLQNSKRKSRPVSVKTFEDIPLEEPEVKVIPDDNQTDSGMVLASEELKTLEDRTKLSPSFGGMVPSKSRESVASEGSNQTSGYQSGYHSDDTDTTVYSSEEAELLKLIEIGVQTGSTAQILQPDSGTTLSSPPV
KDR (h) is incubated with 8 mM MOPS pH 7.0, 0.2 mM EDTA, 0.33 mg/mL myelin basic protein, 10 mM MgAcetate and [gamma-33P]-ATP (specific activity and concentration as required). The reaction is initiated by the addition of the Mg/ATP mix. After incubation for 40 minutes at room temperature, the reaction is stopped by the addition of phosphoric acid to a concentration of 0.5%. […]
With `O=C(/C=C/c1ccc(O)cc1)CC(=O)/C=C/c1ccc(O)cc1`, the half-maximal activity concentration (AC50) was 2390 nM (active).
